We go through nine molecules from PubChem BioAssay (NCI).

Holding throughout (test): NCI-60 one-dose screen, 48 h (100 = growth as untreated, 0 = no growth, -100 = all killed)
What all share (details): 10 µM unless noted

Test [1] has as its system SR leukemia.
Test [2] concerns RPMI-8226 leukemia.
The subject of test [3] is OVCAR-8 ovarian.
Test [4] relates to OVCAR-5 ovarian.
Test [5] relates to OVCAR-4 ovarian.
The subject of test [6] is SK-OV-3 ovarian.
Test [7] deals with IGROV1 ovarian.
Test [8] deals with HS 578T breast.
In test [9] the test system is NCI/ADR-RES ovarian.
The subject of test [10] is T-47D breast.
For test [11], the system named is BT-549 breast.
For test [12], the system named is MDA-MB-435 melanoma.
The test system of test [13] is SW-620 colon.
Test [14] concerns MCF7 breast.
The subject of test [15] is HCT-116 colon.
Test [16] has as its system HCC-2998 colon.
Test [17] relates to KM12 colon.
Test [18] has as its system MDA-MB-468 breast.
Test [19] relates to OVCAR-3 ovarian.

The structures appear in SMILES notation. About 83,000 compounds went through this panel and 20% of them were active in at least one assay; those are over-represented in the sample as a whole.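 Cells were grown in 96-well plates and exposed to the test compound at a single concentration for 48 hours; results are reported as percent growth, with values below 10 considered active.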 A number with no mark means an inactive call. Active and inactive are the calls of the source.

`O=c1[nH]c2ccccc2cc1CSc1cccc(Nc2nccc(-c3ccc4ccccc4c3)n2)c1`: the growth in test [1] is 89.5%; in test [2], 49.4%; in test [3], 74.9%; in [4], 114%; in test [5] it was 69.4%; in test [6], 115%. The growth in [7] was 102%; in test [8], 105%; in test [9], 51.4%; in [10] it was 60.9%; in [11], 85.4%; in test [12] it was 87.9%. In addition, the growth in test [13] is 105%; in test [14], 85.1%; in test [15], 79.7%; in test [16], 97.3%; in [17] it was 95.9%; in [18], 80.4%.
`N#Cc1c(-c2ccc(Br)cc2)nc2n[nH]c(-c3ccc(Br)cc3)c2c1-c1ccc(F)cc1`: the growth is 80.7% in test [1]; 72.7% in test [2]; 101% in test [3]; 98.1% in [4]; 96.4% in test [5]; 72.7% in test [6]. Besides, the growth in test [7] was 75.1%; in [19], 106%; in test [9] it was 97.2%; in test [10] it was 74.6%; in test [11], 107%; in test [12], 102%. Further, the growth is 78.7% in [14]; 95.3% in [15]; 108% in [16]; 105% in [17]; 110% in [18].
As for `CNC(=O)c1cc(Oc2ccc3nc(NC(=O)Nc4cccc(OC(F)(F)F)c4)sc3c2)ccn1`, the growth in test [1] is 37.3%; in [2], 51.7%; in test [3] it was 6.11% (active); in [4], 50.6%; in test [5] it was 30.8%; in test [6], -30.7% (active). The growth in test [7] was 28.4%; in [19], 46.2%; in test [10], 47.4%; in test [11] it was 0.174% (active); in test [12] it was 53.9%; in test [14] it was 39.2%. For the same molecule, the growth in [15] was 17.2%; in [16], 46.8%; in test [17], 53.1%; in [18], 1.5% (active).
For `N#Cc1c(-c2ccccc2Cl)cc(-c2c[nH]c3ccccc23)[nH]c1=O`, the growth in [1] was 9.99% (active); in test [2], 70.7%; in test [3], 87.4%; in test [4], 82.1%; in test [5], 69.6%; in test [6] it was 87.8%. Further, the growth was 78.5% in test [7]; 93.8% in test [19]; 65% in [10]; 73.9% in test [11]; 23.6% in test [12]; 50.9% in [14]. For the same molecule, the growth in test [15] was 52.4%; in [16], 73.1%; in test [17], 71%; in test [18] it was 20.7%.
Turning to `CNS(=O)(=O)c1ccc(Nc2ccc(C(F)(F)F)cc2)c(-c2cn(C)cn2)c1`, the growth in [1] was 51.6%; in [2], 35.6%; in test [3], 52.6%; in test [4], 68.3%; in [5], 70.1%; in [6], 86.8%. The growth was 35.5% in test [7]; 59.6% in test [8]; 35% in [9]; 47.7% in [10]; 58.7% in [11]; 55.5% in test [12]. For the same molecule, the growth in [13] is 70.9%; in test [14], 42.3%; in test [15], 49.4%; in [16], 43.6%; in test [17] it was 35.9%.
Take `CCN(CC)c1ccnc(CNCCSC(c2ccccc2)(c2ccccc2)c2ccc(OC)cc2)c1`: the growth in [1] is -49.4% (active); in [2], -55.9% (active); in test [3] it was -78.6% (active); in [4], -11.9% (active); in [5] it was 14.1%; in test [6], -8.81% (active). For the same molecule, the growth in test [7] is -2.91% (active); in [19] it was -43% (active); in [10], -15.8% (active); in test [11], -25.4% (active); in test [12], -63.8% (active); in test [13] it was -66.6% (active). The growth in test [14] is -50.8% (active); in test [15], -78.6% (active); in test [16], -80.5% (active); in test [17], -49.8% (active); in [18], -64.1% (active).
Turning to `NS(=O)(=O)c1ccc(-n2cc(-c3cccc(NC(=O)c4cc(C(F)(F)F)cc(C(F)(F)F)c4)c3)nn2)cc1`, the growth in test [1] is 47.4%; in test [2], 90%; in test [3], 40.7%; in test [4], 70.5%; in test [5] it was 85.9%; in test [6] it was 68.4%. Besides, the growth in [7] is 63.1%; in test [19] it was 78.5%; in test [10], 60.3%; in [11] it was 98.7%; in test [12] it was 87.8%; in [14], 59.6%. Also, the growth is 46.7% in test [15], 65.3% in test [16], 21.9% in [17] and 55.1% in [18].
In the case of `CC12CC[C@@H]3[C@]4(C)COC(c5c(F)cccc5F)O[C@@H]4CC[C@@]3(C)[C@@H]1CC(C1=CCOC1=O)O2` (stereo not given in full), the growth in test [1] was 55.6%; in test [2], 40.4%; in [3], 59.8%; in [4], 85.6%; in test [5], 70.1%; in test [6], 77.2%. Further, the growth in test [7] was 79.1%; in test [8], 81.2%; in test [9], 59%; in [10], 55%; in [11], 48.3%; in test [12] it was 86.1%. Moreover, the growth in test [13] was 100%; in test [14], 58.4%; in test [15], 49.1%; in [16] it was 76.7%; in test [17], 72.6%; in [18], 52.1%.
Turning to `CC(=O)Nc1cccc(Nc2nc(N[C@H]3CCCc4ccccc43)c3ccccc3n2)c1`, the growth was 81.3% in test [1]; 103% in [2]; 103% in [3]; 103% in test [4]; 104% in test [5]; 91.6% in test [6]. The growth in test [7] was 111%; in test [19], 107%; in test [10], 102%; in [11], 131%; in test [12], 102%; in test [14], 95.6%. Also, the growth is 108% in test [15], 117% in test [16] and 101% in test [17].
